In PubChem BioAssay (NCI):
The panel holds about 83,000 compounds, 20% with a hit somewhere; the sample as a whole holds those more often.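 96-well plates, one dose, 48 hours. Percent growth reported; active if below 10.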 Values without a mark were called inactive. Active and inactive are the calls of the source.

How the values were obtained:
Assay in all cases: NCI-60 one-dose screen, 48 h (100 = growth as untreated, 0 = no growth, -100 = all killed)
Conditions in all cases: 10 µM unless noted
DU-145 prostate = tested on: DU-145 prostate
K-562 leukemia = tested on: K-562 leukemia
MALME-3M melanoma = tested on: MALME-3M melanoma
MDA-MB-231 breast = tested on: MDA-MB-231 breast
RXF 393 renal = tested on: RXF 393 renal
SF-268 CNS = tested on: SF-268 CNS
SF-295 CNS = tested on: SF-295 CNS
SF-539 CNS = tested on: SF-539 CNS
UACC-257 melanoma = tested on: UACC-257 melanoma
M14 melanoma = tested on: M14 melanoma
HCT-15 colon = tested on: HCT-15 colon
HT29 colon = tested on: HT29 colon
SNB-75 CNS = tested on: SNB-75 CNS
SNB-19 CNS = tested on: SNB-19 CNS
U251 CNS = tested on: U251 CNS
PC-3 prostate = tested on: PC-3 prostate
SK-MEL-5 melanoma = tested on: SK-MEL-5 melanoma
UACC-62 melanoma = tested on: UACC-62 melanoma
LOX IMVI melanoma = tested on: LOX IMVI melanoma
SK-MEL-28 melanoma = tested on: SK-MEL-28 melanoma

| Compound | growth (DU-145 prostate) | growth (K-562 leukemia) | growth (MALME-3M melanoma) | growth (MDA-MB-231 breast) | growth (RXF 393 renal) | growth (SF-268 CNS) | growth (SF-295 CNS) | growth (SF-539 CNS) | growth (UACC-257 melanoma) | growth (M14 melanoma) | growth (HCT-15 colon) | growth (HT29 colon) | growth (SNB-75 CNS) | growth (SNB-19 CNS) | growth (U251 CNS) | growth (PC-3 prostate) | growth (SK-MEL-5 melanoma) | growth (UACC-62 melanoma) | growth (LOX IMVI melanoma) | growth (SK-MEL-28 melanoma) |
| --- | --- | --- | --- | --- | --- | --- | --- | --- | --- | --- | --- | --- | --- | --- | --- | --- | --- | --- | --- | --- |
| OC(c1ccccc1)c1ccccn1 (stereo not given) | 110% | 94.3% | 113% | 105% | 104% | 102% | 101% | 97.7% | 90.5% | 96.1% | 105% | 89.3% | 86.5% | 100% | 96.1% | 89.9% | 101% | 103% | 103% | 107% |
| C#CC(=O)Nc1cccc(Nc2nc3c(c(NCc4ccccc4)n2)CCCC3)c1 | -85.1% (active) | -22.3% (active) | -64.1% (active) | -71.7% (active) | -99.5% (active) | -78.5% (active) | -84% (active) | -90.7% (active) | -90.6% (active) | -88.2% (active) | -64.8% (active) | -29.1% (active) | -29.3% (active) | -79.4% (active) | -86.8% (active) | -66.2% (active) | -89.2% (active) | -77.9% (active) | -87.2% (active) | -84.6% (active) |
| N#Cc1cc(-c2nc3ccccc3s2)c(=O)n(NS(=O)(=O)c2ccc(Cl)cc2)c1N | 110% | 96.7% | 105% | 87.2% | 109% | 97.8% | 110% | 93.9% | 111% | 97.5% | 103% | 109% | 63.1% | 102% | 102% | 98.5% | 99.5% | 88.2% | 97% | 111% |
| COc1cccc(CNCCN2C(=O)c3ccc4c5c(ccc(c35)C2=O)C(=O)N(CCNCc2cccc(OC)c2)C4=O)c1 | 113% | 8.7% (active) | 26.3% | 78.1% | 87% | 74.1% | 113% | 97.8% | 79.1% | 71.7% | 9.24% (active) | 2.39% (active) | 120% | 84.2% | 76.9% | 78.9% | 58.8% | 96.8% | 59.4% | 120% |
| CC(=O)N1c2ccccc2NC2=C(C(=O)N(Cc3ccccc3)C2(C)C)C1c1ccco1 (stereo not given) | 7.82% (active) | 12.6% | 69.9% | 9.25% (active) | -11.7% (active) | 42.7% | -0.752% (active) | -17.9% (active) | 77.6% | -13.6% (active) | 15.7% | 9.99% (active) | 16.8% | 23.6% | 24.6% | 29.7% | 7.88% (active) | 21.2% | 25.6% | 57.3% |
| COc1ccc(C(=O)c2cc(C)c(OC)c(C)c2)c(OC)c1O | -5.78% (active) | 8.52% (active) | 54.8% | 16.8% | 35.4% | 31.5% | 25.2% | -10.8% (active) | 50.6% | -1.65% (active) | 8.64% (active) | 26.6% | 57.8% | 22.2% | 14.5% | 19.5% | -34.5% (active) | 30.3% | 21.5% | 48.8% |
| Nc1nnc(C(=O)c2cnc3n(c2=O)CCCCC3)s1 | 103% | 92.3% | 101% | 90.4% | 104% | 96.6% | 101% | 94.3% | 101% | 96.7% | 102% | 115% | 85.7% | 102% | 101% | 101% | 98.5% | 93.3% | 89% | 106% |
| COc1ccc(/C(C)=N/NC(=O)CSc2nc3ccccc3c(=O)n2Cc2ccc(S(N)(=O)=O)cc2)c(OC)c1 | 108% | 94.9% | 102% | 96.2% | 102% | 91.8% | 98.7% | 100% | 107% | 104% | 96.2% | 111% | 82.9% | 95.5% | 103% | 97.1% | 98% | 96.9% | 94.2% | 110% |
| Nc1ccccc1NC(=O)c1ccc(CN2CCC/C(=C\c3cccc(Cl)c3)C2=O)cc1 | 8.37% (active) | 4.21% (active) | 63.7% | -2.78% (active) | 20.6% | 3.92% (active) | 25.5% | 5.47% (active) | 37.7% | 24% | 15.4% | 1.41% (active) | 16.5% | 24.3% | 13.7% | 17.7% | -41.9% (active) | 27.1% | 9.7% (active) | 48.2% |
| O=C(O)/C=C\C(=O)N1C/C(=C\c2ccccc2Cl)C(=O)/C(=C/c2ccccc2Cl)C1 | -34.2% (active) | 8.25% (active) | 2.25% (active) | -15.4% (active) | -95.8% (active) | -33.7% (active) | -13% (active) | -20.9% (active) | 67.3% | 12% | -48.8% (active) | -78.1% (active) | -10.3% (active) | -52.7% (active) | -75.2% (active) | 16.7% | -54.1% (active) | -60.3% (active) | -69.3% (active) | -39.6% (active) |
| Clc1ccc2c(c1)c(-c1ccccc1)nc1nncn12 | 112% | 119% | 113% | 119% | 135% | 95.6% | 101% | 95.1% | 115% | 110% | 108% | 104% | 98.3% | 109% | 105% | 111% | 105% | 113% | 102% | 121% |
| COc1ccc(C(=O)/C=C/c2ccc(OCc3ccccc3)c(OC)c2)cc1OC | 36.7% | 20.7% | 56.4% | 55.3% | 75.1% | 43.8% | 57.1% | 83.3% | 63.2% | 83.1% | 45.8% | 10.6% | 34.1% | 87.1% | 10.1% | 46% | 66.1% | 70.8% | 34.3% | 89.6% |
| Cc1ccc(-c2csc(/N=C3\C(=O)Nc4ccccc43)n2)cc1 | 42.2% | 1.43% (active) | -3.69% (active) | 11.2% | -4.86% (active) | 33% | 13.9% | 20.3% | 11.9% | 13.4% | 32% | -8.75% (active) | 55.5% | 22.8% | -47.5% (active) | 2.72% (active) | -20.2% (active) | 0.615% (active) | -0.0538% (active) | 13.7% |
| C=C1C(=O)O[C@H]2[C@H]1CC/C(CNC(=O)/C=C/c1ccc(Br)cc1)=C\CC[C@@]1(C)O[C@@H]21 | -98.7% (active) | 0.48% (active) | -78% (active) | -80.6% (active) | -89.2% (active) | -29.4% (active) | 49.6% | -91.7% (active) | -40.5% (active) | -72.4% (active) | -64.2% (active) | -74.5% (active) | 48.9% | 15.9% | -28.3% (active) | -55.2% (active) | 28.7% | -93.5% (active) | -95.2% (active) | -66.1% (active) |
| COc1ccc(CC(C)=C(c2ccc(OCCN(C)C)cc2)c2ccc(OCCN(C)C)cc2)cc1 | 83.1% | -28.1% (active) | 96% | 39% | 74.2% | 82.7% | 67.3% | 81.7% | 92.7% | -39.7% (active) | 62.8% | 39% | 81.6% | 80.1% | 55.3% | 70.8% | 84.2% | 39.1% | 71.5% | 71.5% |
| C#CC(=O)Nc1cccc2c1cc(C)n2-c1nc2c(c(NCc3ccccc3)n1)CCCC2 | -97.1% (active) | -13.5% (active) | -64.4% (active) | -53% (active) | -94.4% (active) | -29.7% (active) | -85.4% (active) | -79.7% (active) | -73% (active) | -65.3% (active) | -74.4% (active) | -58.2% (active) | -25.6% (active) | -71.9% (active) | -91.9% (active) | -56.5% (active) | -96.1% (active) | -73.7% (active) | -65.8% (active) | -58.4% (active) |
